# Experimental data reported in PubChem BioAssay (Tox21).
# Where “and” joins values, the source holds several entries; their conditions need not be identical. Identical values can stand only once. Records with an inconclusive call do not appear. A call without a number means that no potency is given here. Where a structure was tested more than once in an assay, its records may differ in their call. Calls of active or inactive are those of the source. Unless noted, calls follow the shape of the dose curve; as a rule, active = well fitted curve in the direction sought with a large enough effect in the repeat runs; inconclusive = weak or mixed curves; inactive = no such curve, though single readings can be large; an effect the other way counts as inactive or inconclusive.
# Legend:
# [1] = qHTS assay to identify small molecule antagonists of the estrogen receptor alpha (ER-alpha) signaling pathway using the BG1 cell line in the presence of 0.1 nM 17-beta-estradiol - cell viability counter screen (AID 1259241); also: nearly all actives have a fitted effect of over 40% in size
# Method in brief: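 VM7Luc4E2 cells (endogenous ER-alpha, 4×ERE-luciferase), hormone-starved 5 days in charcoal-stripped FBS, were treated with compounds plus 0.1 nM 17beta-estradiol for 22 hr at 37C; viability read in same wells as CellTiter-Fluor live-cell protease fluorescence.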
# [2] = qHTS assay to identify small molecule antagonists of the androgen receptor (AR) signaling pathway using the MDA cell line in the presence of 0.5 nM R1881 - cell viability counter screen (AID 1259242); also: nearly all actives have a fitted effect of over 45% in size; also: potency is read from the fitted curve at half-maximal effect
# Method in brief: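 Concentration-response screen of compounds for toxicity in MDA-kb2 reporter cells: 16 hr at 37C with 0.5 nM R1881, endpoint live-cell protease fluorescence measured in the reporter wells.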
# [3] = target: Estrogen receptor (Homo sapiens) (UniProt P03372); test: qHTS assay to identify small molecule antagonists of the estrogen receptor alpha (ER-alpha) signaling pathway using the BG1 cell line in the presence of 0.1 nM 17-beta-estradiol (AID 1259244); also: nearly all actives have a fitted effect of over 50% in size; also: potency is read from the fitted curve at half-maximal effect
# Method in brief: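 Compounds were tested against 0.1 nM (final) 17beta-estradiol in VM7Luc4E2 cells, which express full-length ER-alpha and an ERE-luciferase reporter; luminescence was recorded following 22 h exposure.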
# [4] = qHTS assay to identify small molecule HDAC inhibitors (AID 1259364); also: potency is read from the fitted curve at half-maximal effect;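 also: wild-type HCT-116 cells with endogenous class I/II HDAC activity; nearly all actives have a fitted effect of over 45% in size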
# Method in brief: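 Screening used wild-type human colon HCT-116 cells incubated overnight, dosed with compounds for 2 hours, and assayed with a homogeneous luminogenic HDAC I/II reagent for 30 minutes at room temperature.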
# [5] = qHTS assay to identify small molecule HDAC inhibitors - cell viability counter screen (AID 1259365); also: series mostly up to about 92 µM; nearly all actives have a fitted effect of over 50% in size
# Method in brief: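 Wild-type HCT-116 cells were seeded at 1,500 per well, incubated overnight at 37 C, then exposed to compounds in DMSO for 2hr. Viability was read by CellTiter-Glo luminescence after 30min at room temperature.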
# [6] = qHTS assay to identify small molecule agonists of the sonic hedgehog signaling (Shh) pathway - cell viability counter screen (AID 1259366); also: nearly all actives have a fitted effect of over 50% in size; also: potency is read from the fitted curve at half-maximal effect
# Method in brief: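 NIH/3T3-derived 3T3 Gli1-Luc cells (stable Gli1-responsive firefly luciferase reporter) were seeded, rested 4 hr at 37 C/5% CO2, then exposed to compounds in DMSO for 24 hr; viability was read by CellTiter-Fluor fluorescence in the same wells.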
# [7] = qHTS assay to identify small molecule antagonists of the sonic hedgehog signaling (Shh) pathway - cell viability counter screen (AID 1259367); also: nearly all actives have a fitted effect of over 55% in size; also: potency is read from the fitted curve at half-maximal effect
# Method in brief: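 CellTiter-Fluor signal in conditioned medium-stimulated 3T3 Gli1-Luc cells, 23 hr compound exposure, 37C.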
# [8] = qHTS assay to identify small molecule agonists of the sonic hedgehog signaling (Shh) pathway (AID 1259368; calls by dose curve; also: nearly all actives have a fitted effect of over 15% in size; also: potency is read from the fitted curve at half-maximal effect)
# Method in brief: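 Hedgehog pathway agonism scored by increased firefly luciferase luminescence in 3T3Gli1-Luc cells treated 24 hr at 37 C; detection used a 30 min room-temperature reagent incubation.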
# [9] = qHTS assay to identify small molecule phospholipidosis (PLD) inducers (AID 1259344; active = well fitted curve in the direction sought with a large enough effect; an effect the other way counts as inactive or inconclusive)
# Method in brief: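 Accumulated phospholipid, stained red by LipidTOX during 24 h compound treatment of HepG2 cells at 37 C, is quantified from images as pit number and intensity, normalised per cell using Hoechst-stained nuclei.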
# Sequence of Estrogen receptor (Homo sapiens) (P03372 whole entry, looked up): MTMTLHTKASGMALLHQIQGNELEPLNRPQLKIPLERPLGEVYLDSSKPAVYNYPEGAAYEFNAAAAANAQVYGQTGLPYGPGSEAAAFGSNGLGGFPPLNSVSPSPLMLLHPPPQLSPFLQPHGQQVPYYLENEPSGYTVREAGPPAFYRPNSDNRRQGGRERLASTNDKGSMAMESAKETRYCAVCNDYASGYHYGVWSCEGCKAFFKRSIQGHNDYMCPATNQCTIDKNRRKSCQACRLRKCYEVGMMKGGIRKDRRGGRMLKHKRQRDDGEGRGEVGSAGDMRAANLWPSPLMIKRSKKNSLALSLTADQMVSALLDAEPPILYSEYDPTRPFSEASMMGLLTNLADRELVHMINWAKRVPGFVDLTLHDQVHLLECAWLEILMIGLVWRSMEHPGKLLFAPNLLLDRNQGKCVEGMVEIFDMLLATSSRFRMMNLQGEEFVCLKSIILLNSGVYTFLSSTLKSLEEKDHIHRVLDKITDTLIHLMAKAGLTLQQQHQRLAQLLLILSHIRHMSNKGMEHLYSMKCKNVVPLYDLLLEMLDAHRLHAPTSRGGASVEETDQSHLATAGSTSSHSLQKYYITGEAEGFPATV
Structure (SMILES),Potency [1],Potency [2],Potency [3],Potency [4],Potency [5],Potency [6],Potency [7],Potency [8],outcome [9]
CC1(C)C(=O)N(Cl)C(=O)N1Cl,inactive,inactive,inactive,inactive,inactive,inactive,inactive,inactive,–
O=C(Cl)c1ccc(C(=O)Cl)cc1,inactive,inactive,inactive,inactive,inactive,inactive,inactive,inactive,–
O=Cc1ccc(CO)o1,inactive,inactive,inactive,inactive,inactive,inactive,inactive,inactive,–
CCc1cccc(O)c1,inactive,inactive,inactive,inactive,inactive,inactive,inactive,inactive,–
CC(=O)CC(=O)N(C)C,inactive,inactive,inactive,inactive,inactive,inactive,inactive,inactive,–
O=C1CCCCCCCCCCC1,inactive,inactive,inactive,inactive,inactive,inactive,inactive,inactive,–
Cc1ccc(Cl)cc1,inactive,inactive,inactive,inactive,inactive,inactive,inactive,inactive,–
COc1ccc(N)c(OC)c1,inactive,inactive,inactive,inactive,inactive,inactive,–,inactive,–
C[Si](C)(C)N[Si](C)(C)C,inactive,inactive,inactive,inactive,inactive,inactive,inactive,inactive,–
NCCNCCNCCN,inactive,inactive,–,inactive,inactive,inactive,inactive,–,inactive
COc1ccc([C@@H]2CC(=O)c3c(O)cc(O[C@@H]4O[C@H](CO[C@@H]5O[C@@H](C)[C@H](O)[C@@H](O)[C@H]5O)[C@@H](O)[C@H](O)[C@H]4O)cc3O2)cc1OC,inactive,inactive,inactive,inactive,inactive,inactive,inactive,inactive,–
Cc1ccc([N+](=O)[O-])cc1N,inactive,inactive,inactive,inactive,inactive,inactive,inactive,inactive,–
CC(CN1c2ccccc2Sc2ccccc21)N(C)C (configuration not stated),inactive,inactive,–,inactive,inactive,61.8 µM (active) and 30.6 µM (active) and inactive,27.6 µM (active) and inactive,–,inactive
Cc1ccccc1C=O,inactive,inactive,inactive,inactive,inactive,inactive,inactive,inactive,–
OCC(CO)(CO)CO,inactive,inactive,inactive,inactive,inactive,inactive,inactive,inactive,–
CC(C)(C)NC[C@H](O)COc1nsnc1N1CCOCC1,inactive,inactive,–,inactive,inactive,inactive,inactive,–,inactive
CC(=O)OC/C=C(\C)CCC=C(C)C,inactive,inactive,inactive,inactive,inactive,inactive,inactive,inactive,–
COc1c(Cl)ccc(Cl)c1C(=O)O,inactive,inactive,inactive,inactive,inactive,inactive,inactive,inactive,–
CCCCCCCCC(=O)O,inactive,inactive,inactive,inactive,inactive,inactive,inactive,inactive,–
CC(=O)OC(C)(C)C1CC=C(C)CC1 (configuration not stated),inactive,inactive,inactive,inactive,inactive,inactive,inactive,inactive,–
C1CCCNCC1,inactive,inactive,inactive,inactive,inactive,inactive,inactive,inactive,–
OC1CCCCC1,inactive,inactive,inactive,inactive,inactive,inactive,inactive,inactive,–
NC(N)=S,inactive,inactive,inactive,inactive,inactive,inactive,inactive,inactive,–
COC(=O)CCCCC(=O)OC,inactive,inactive,inactive,inactive,inactive,inactive,inactive,inactive,–
CC(C)c1ccc(C(C)C)cc1,inactive,inactive,inactive,inactive,inactive,inactive,inactive,inactive,–
O=C(O)C1=NN(c2ccc(S(=O)(=O)O)cc2)C(=O)C1,inactive,inactive,inactive,inactive,inactive,inactive,inactive,inactive,–

Structure (SMILES),Potency [1],Potency [2],Potency [3],Potency [4],Potency [5],Potency [6],Potency [7],Potency [8],outcome [9]
CC(=O)C(C)C,inactive,inactive,inactive,inactive,inactive,inactive,inactive,inactive,–
C=CC(C)(C)C,inactive,inactive,inactive,inactive,inactive,inactive,inactive,inactive,–
CN1CCCC1=O,inactive,inactive,inactive,inactive,inactive,inactive,inactive,inactive,–
N#CCC(=O)O,inactive,inactive,inactive,inactive,inactive,inactive,inactive,inactive,–
O=C(c1ccccc1)c1ccc(O)c(O)c1O,inactive,inactive,inactive,inactive,inactive,–,–,inactive,–
Cc1cc(C)c(O)c(C)c1,inactive,inactive,inactive,inactive,inactive,inactive,inactive,inactive,–
O=C1C(N(CO)C(=O)NCO)N(CO)C(=O)N1CO (configuration not stated),inactive,inactive,inactive,inactive,inactive,inactive,inactive,inactive,–
COc1cc(NC(=O)CC(C)=O)c(OC)cc1Cl,inactive,inactive,inactive,inactive,inactive,inactive,inactive,inactive,–
O=C(NCC1CCCCN1)c1cc(OCC(F)(F)F)ccc1OCC(F)(F)F (configuration not stated),inactive,inactive,–,inactive,inactive,inactive,inactive,–,inactive
Oc1ccc(Cc2ccccc2O)cc1,inactive,inactive,inactive,inactive,inactive,inactive,inactive,inactive,–
O=c1n(CCCN2CCN(c3cccc(Cl)c3)CC2)nc2ccccn12,inactive,inactive,–,inactive,inactive,inactive,inactive,–,inactive
CC(=O)c1nccs1,inactive,inactive,inactive,inactive,inactive,inactive,inactive,inactive,–
CCCCCC(C)=O,inactive,inactive,–,inactive,inactive,inactive,inactive and 54.5 µM (active),inactive,–
CC(COCC(C)OC(=O)c1ccccc1)OC(=O)c1ccccc1 (configuration not stated),inactive,inactive,–,inactive,inactive,inactive,inactive,–,–
CC1(C)[C@@H](O[C@H]2O[C@H](C(=O)O)[C@@H](O)[C@H](O)[C@H]2O[C@@H]2O[C@H](C(=O)O)[C@@H](O)[C@H](O)[C@H]2O)CC[C@]2(C)[C@H]3C(=O)C=C4[C@@H]5C[C@@](C)(C(=O)O)CC[C@]5(C)CC[C@@]4(C)[C@]3(C)CC[C@@H]12,inactive,inactive,–,inactive,inactive,inactive,inactive,inactive,inactive
CCCOC(=O)NCCCN(C)C,inactive,inactive,–,inactive,inactive,inactive,inactive,inactive,–
CC(=O)OC[C@H]1O[C@@](COC(C)=O)(O[C@H]2O[C@H](COC(C)=O)[C@@H](OC(C)=O)[C@H](OC(C)=O)[C@H]2OC(C)=O)[C@@H](OC(C)=O)[C@@H]1OC(C)=O,inactive,inactive,–,inactive,inactive,inactive,inactive,–,inactive
Cc1cc(CC(=O)O)n(C)c1C(=O)c1ccc(Cl)cc1,inactive,inactive,–,inactive,inactive,inactive,inactive,inactive,inactive
CCn1cc(C(=O)O)c(=O)c2cc3c(cc21)OCO3,inactive,inactive,–,inactive,inactive,inactive,inactive,inactive,inactive
CCN(CC)CCNC(=O)c1ccc(N)cc1,inactive,inactive,–,inactive,inactive,inactive,inactive,inactive,inactive
Brc1ccc(Oc2ccc(Br)cc2)cc1,inactive,inactive,–,inactive,inactive,inactive,inactive,–,–
CN1Cc2c(N)cccc2C(c2ccccc2)C1 (configuration not stated),inactive,inactive,–,inactive,–,inactive,inactive,inactive,inactive
CC/C(C)=N/O,inactive,inactive,–,inactive,inactive,inactive,inactive,inactive,–
Cc1ccc(C)c(S(=O)(=O)O)c1,inactive,inactive,–,inactive,inactive,inactive,inactive,–,–
COC(=O)/C=C\C(=O)OC,inactive,inactive,–,inactive,inactive,inactive,inactive,inactive,–
NC(=O)c1ncn([C@@H]2O[C@H](CO)[C@@H](O)[C@H]2O)n1,inactive,inactive,–,inactive,inactive,inactive,inactive,inactive,inactive

Structure (SMILES),Potency [1],Potency [2],Potency [3],Potency [4],Potency [5],Potency [6],Potency [7],Potency [8],outcome [9]
c1cnc2c(c1)ccc1cccnc12,–,inactive,–,19.5 µM (active) and 24.3 µM (active) and 27.3 µM (active),inactive,24.6 µM (active),13.8 µM (active) and 68.6 µM (active) and 43.3 µM (active),3.09 µM (active) and 24.3 µM (active) and 21.7 µM (active),–
COc1ccc2cc3[n+](cc2c1OC)CCc1cc2c(cc1-3)OCO2,–,10.6 µM (active),1.55 µM (active) and 11.9 µM (active),inactive,inactive,inactive,inactive,–,inactive
Cc1cccc(C)c1[N+](=O)[O-],inactive,inactive,–,inactive,inactive,inactive,inactive and 48.6 µM (active),–,–
Cc1ncc(CO)c(CO)c1O,inactive,inactive,–,inactive,inactive,inactive,inactive,inactive,inactive
CC(=O)OCCC(C)C,inactive,inactive,–,inactive,inactive,inactive,inactive,–,–
O=C1O[C@H]([C@H](O)CO)C(O)=C1O,inactive,inactive,–,inactive,inactive,inactive,inactive,–,–
C=C(C)CC(C)(C)C,inactive,inactive,–,inactive,inactive,inactive,inactive,–,–
CS(=O)(=O)c1ccc(Cl)cc1,inactive,inactive,–,inactive,inactive,inactive,inactive,–,–
C=C1C[C@]23C[C@@]1(O)CC[C@H]2[C@@]12C=C[C@H](O)[C@@](C)(C(=O)O1)[C@H]2[C@@H]3C(=O)O,inactive,inactive,–,inactive,inactive,inactive,inactive,inactive,–
CC(=O)OCc1ccc2c(c1)OCO2,inactive,inactive,–,inactive,inactive,inactive,inactive,–,–
OCCOCCOCCOCCOCCO,inactive,inactive,–,inactive,inactive,inactive,inactive,–,–
C[n+]1ccn(CCO)c1,inactive,inactive,–,inactive,inactive,inactive,inactive,inactive,–
CCOC(=O)CC(=O)OCC,inactive,inactive,–,inactive,inactive,inactive,inactive,inactive,–
OCc1ccc(Cl)cc1Cl,inactive,inactive,–,inactive,inactive,inactive,inactive,inactive,inactive
NC1CCCCC1N (configuration not stated),inactive,inactive,–,inactive,inactive,inactive,inactive,inactive,–
Clc1cccc(Cl)c1NC1=NCCN1,inactive,inactive,–,inactive,inactive,inactive,inactive,inactive,inactive
CCCCCNCCCCC,inactive,inactive,–,inactive,inactive,inactive,inactive,inactive,–
O=C1OC(=O)c2c(Cl)c(Cl)c(Cl)c(Cl)c21,inactive,inactive,–,inactive,inactive,inactive,inactive,inactive,–
O=C(O)Cc1c[nH]c2ccccc12,inactive,inactive,–,inactive,inactive,inactive,inactive,–,–
COc1ccccc1[N+](=O)[O-],inactive,inactive,–,inactive,inactive,inactive,inactive,–,–
C=C(CC(=O)O)C(=O)O,inactive,inactive,–,inactive,inactive,inactive,inactive,inactive,–
CC[N+](CC)(CC(=O)Nc1c(C)cccc1C)Cc1ccccc1,inactive,inactive,–,inactive,inactive,inactive,inactive,inactive,inactive
CC1=CC(=O)CC(C)(C)C1,–,inactive,–,inactive,inactive,inactive,inactive,inactive,–
COC(=O)OC,inactive,inactive,–,inactive,inactive,inactive,inactive,inactive,–
